Measurements from PubChem BioAssay (NCI).
Where “and” joins values, the source holds several entries; their conditions need not be identical. Equal values may be shown once. The panel holds about 83,000 compounds, 20% with a hit somewhere; the sample as a whole holds those more often.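 Results are percent growth after 48 hours of single-concentration exposure. 100 means growth as in untreated cells, lower positive values show inhibition; negative values down to -100 show cell death.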 Unmarked numbers belong to inactive results. Calls of active or inactive are those of the source. How the source made its calls: active means growth percent below 10; inactive means the rest.

Each compound was assayed on MDA-MB-468 breast (assay: NCI-60 one-dose screen, 48 h (100 = growth as untreated, 0 = no growth, -100 = all killed)). Details: 10 µM unless noted.

Going from `CCN1CCN(c2nc3ccccc3c3c(=O)c4cc(F)ccc4sc23)CC1` to `OC(COc1cccc2ccccc12)CN1CCN(c2ccccc2Cl)CC1` (stereo not given), the growth rises from 70.9% to 89.7%.

Going from `N[C@H](CS)C(=O)O` to `CCc1c(C)[nH]c(=O)c(C(N)=O)c1C#N`, the growth rises from 93.1% to 105%.

Going from `COc1cccc(NC(=O)Cn2cc(CN3CCN(c4ccnc5cc(Cl)ccc45)CC3)nn2)c1` to `COc1cc(Cl)cc(-c2nn(-c3cccc(NC(=O)c4ccc(N5CCOCC5)c(C(F)(F)F)c4)c3)cc2-c2ccncc2)c1`, the growth falls from 84.1% to 50.2%.

Compared with `CCOC(=O)/C=C1\S/C(=N\Nc2cc(=O)[nH]c3ccccc23)N(c2ccccc2)C1=O`, `O=C(CC(=O)c1ccccc1O)c1ccccc1` is lower in growth: 105% for the first, 71.9% for the second.

Going from `N#Cc1nc(-c2ccc(F)cc2)oc1S(=O)(=O)N1CCOCC1` to `COc1ccc(-c2c(C)nn3c(NCCN4CCOCC4)cc(C)nc23)cc1OC`, the growth rises from 29% to 96.3%.

Going from `C[C@H](NC(=O)[C@@H]1CSSC[C@@H](NC(=O)Cc2nc3ccccc3cc2O)C(=O)NCC(=O)N1C)c1ccccc1` to `O=C1N(Cc2ccccc2Cl)c2ccccc2C12NN=C(c1ccccc1)S2` (stereo not given), the growth rises from 17.5% to 57.2%.

First: CCOC(=O)C#Cc1c(CC(=O)OCC)nnn1[C@H]1O[C@@H](CO)[C@@H]2OC(C)(C)O[C@@H]21
Second: CCCN1[C@@H]2CC[C@H]1/C(=C\c1ccc(OC)c(OC)c1)C(=O)/C2=C/c1ccc(OC)c(OC)c1
The growth of the first is lower: 10.6% for the first, 17.7% for the second.

Going from `COc1cc2nc(NC3CCCC3)nc(NC3CCN(C(C)C)CC3)c2cc1OC` to `COc1ccc2nc(NC(=O)CN3CCn4c(nnc4C(F)(F)F)C3)sc2c1`, the growth rises from 45.4% to 84.5%.

Compared with `CC(C)(C)c1ccc(C(=O)Nc2nc3ccc(O)cc3s2)cc1`, `Cc1ccc(NC(=O)Cn2nncc2CN2C(=O)CSC2=O)cc1C` is higher in growth: 18.6% for the first, 95.5% for the second.

First: Cc1c(N(C)CS(=O)(=O)O)c(=O)n(-c2ccccc2)n1C
Second: CC(=O)Cc1ccccn1
The growth of the first is lower: 106% for the first, 120% for the second.

Going from `O=C(CCCCCCNC(=O)C(O)(O)C(F)(F)F)Nc1ccc(Cl)cc1` to `CN1C2CCC1/C(=C\c1ccc(Cl)cc1)C(=O)/C2=C/c1ccc(Cl)cc1`, the growth rises from 16.9% to 59.1%.

Compared with `Oc1ccccc1C=Nc1ccccc1N=Cc1ccccc1O.[Cu+2]`, `O=C1Nc2ccccc2/C1=C/C(=N/c1nnc(-c2ccccc2)s1)c1ccccc1` is higher in growth: 47.5% for the first, 56% for the second.

First: COc1ccc(-c2nn(-c3cccc(Cl)c3)cc2-c2cc(-c3ccccc3)nc(N)n2)cc1
Second: Clc1ccc(-c2n[nH]c3c2Cc2ccccc2-3)cc1Cl
The growth of the first is lower: 30% for the first, 75.3% for the second.

Compared with `NC(=O)c1ccc[n+](CC(=O)N2CCN(c3cc4c(cc3F)c(=O)c(C(=O)O)cn4C3CC3)CC2)c1`, `CN1CCC(n2cc(Nc3ncc4c(=O)n(-c5c(Cl)cccc5Cl)cc(Br)c4n3)cn2)CC1` is lower in growth: 87.2% for the first, 12.7% for the second.

For `CO[C@H]1CC(O[C@@H]2/C(C)=C/C[C@@H]3C[C@@H](C[C@]4(CC[C@H](C)[C@@H](C5CCCCC5)O4)O3)OC(=O)[C@@H]3C=C(C)/C(=N/O)[C@H]4OC/C(=C\C=C\[C@@H]2C)[C@]43O)O[C@@H](C)C1O` (stereo not given in full), the growth was -87% (active).
For `O=c1[nH]cnc2c1ncn2C1OC(CO)C(O)C1O` (stereo not given), the growth was 123% and 113% and 111%.
For `CSc1ccc(SC2c3ccc(C)cc3Oc3nc(N)c(C#N)c(N)c32)cc1` (stereo not given), the growth was -75.8% (active).
`COc1ccc(-c2nn(-c3cccc(Cl)c3)cc2-c2c(C#N)c(=O)n3[nH]c(-c4ccc(C)cc4)nc3c2C#N)cc1` was tested, and the growth was -1.87% (active).
In the case of `CC(C)=CCc1cc(O)cc2c1OC(C=C(C)C)C1=C2C(=O)C2=C(C1=O)S(=O)(=O)CCN2` (stereo not given), the growth is reported as -31.2% (active).
`COC(=O)c1ccc2c(c1)[n+](=O)c(C(C)=O)c(C(F)(F)F)n2[O-]` was tested, and the growth was -83.7% (active).
`COc1ccc(/C=C/c2n[nH]c3ccc(N4CCOC4=O)cc23)cc1` was tested, and the growth was -0.999% (active).
`C#CCNC(=O)c1cccc2c1cc(C)n2-c1nc2c(c(NCc3ccccc3)n1)CCCC2` was tested, and the growth was -50.9% (active).
`N=C(N)c1ccc(-c2ccc(-c3ccc(F)cc3)o2)o1` was tested, and the growth was 5.37% (active).
`Cc1ccc(NC(=O)Nc2ccc(-c3cccnc3)cc2N2CCC(CO)CC2)cc1` was tested, and the growth was -16.6% (active).
For `COc1ccc(C2=C(c3cn(C)c4ccccc34)C(=O)OC2)cc1OC`, the growth was 1.23% (active).
For `O=P(O)(O)OCC1OC(n2cnc3c(NCc4ccccc4)ncnc32)C(O)C1O` (stereo not given), the growth was -28.6% (active).
